Giardia killer: kills Giardia lamblia; Giardia lamblia trophozoite viability; activity change, % at 7.66 µM, hits read low; 0.15% of 340,000 active; in the data active = activity change below about -80%; inconclusive = between about -30% and that limit;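 also: parasites exposed to compound for two days anaerobically before the ATP read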
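Trophozoites 100 cells/well + cpd; 48 hrs, 37 deg C, anaerobic. ATPLite 1-Step added, 15-30 min RT, luminescence read (ATP-based viability).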
A549 tox: A549 cytotoxicity, counter-screen for Nrf2 inhibitors. A549 ARE-Fluc cells, CellTiter-Fluor viability, 18-24 h. Potency, µM (highest dose often 46 µM), without a hit: at the top dose activity change, negative = cytotoxicity, hits mostly inhibitors. 0.16% of 390,000 active; also: potency is read from the fitted curve at half-maximal effect
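A549 ARE-Fluc cells in 5% FBS OPTI-MEM, 5000 cells/well, rested 2 h then exposed to compounds in concentration-response for 18-24 h at 37 °C. Viability by CellTiter-Fluor fluorescence (Ex 405/Em 525) after 30 min; luciferase luminescence (BugLite, 15 min, RT) read afterwards.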
KB-3-1 tox: KB-3-1 parental cell cytotoxicity. 1.4% of 400,000 active. Potency, µM (highest dose often 46.1 µM), most hits filed as cytotoxic. AID 1347075. KB-3-1 viability, CellTiter-Glo ATP luminescence, 72 h; also: potency is read from the fitted curve at half-maximal effect; nearly all actives have a fitted effect of over 60% in size
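Screening of KB-3-1 cells (DMEM, 10% FBS, phenol-red free) ran from lowest to highest compound concentration; after 72 h at 37 °C viability was read luminescently and curves fitted.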
Nrf2 inh: inhibitors of Nrf2 signaling; A549 ARE-Fluc reporter, luciferase luminescence, 18-24 h; Potency, µM (series often up to 46 µM), for inactives: top-dose activity change, negative = inhibition, hits mostly inhibitors; 2.1% of 360,000 active; also: potency is read from the fitted curve at half-maximal effect; nearly all actives have a fitted effect of over 60% in size
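Nrf2 function is reported as luminescence of an ARE-controlled luciferase in A549 cells. Compounds were tested at several concentrations, and a CellTiter-Fluor read on the same wells flagged cytotoxicity.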
PI4K2A inh: inhibitors of human PI4K2A; purified PI4K2A, ADP-Glo luminescence, 1 h; hits give low values; Q9BTU6; AID 1346378; 0.13% of 420,000 active; activity change, negative = inhibition, % at 76.9 µM; in the data active = activity change below about -50%; inconclusive = mostly about -30% to -49%;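 also: -100% = wells without enzyme as full effect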
Target sequence (Q9BTU6 whole entry, looked up): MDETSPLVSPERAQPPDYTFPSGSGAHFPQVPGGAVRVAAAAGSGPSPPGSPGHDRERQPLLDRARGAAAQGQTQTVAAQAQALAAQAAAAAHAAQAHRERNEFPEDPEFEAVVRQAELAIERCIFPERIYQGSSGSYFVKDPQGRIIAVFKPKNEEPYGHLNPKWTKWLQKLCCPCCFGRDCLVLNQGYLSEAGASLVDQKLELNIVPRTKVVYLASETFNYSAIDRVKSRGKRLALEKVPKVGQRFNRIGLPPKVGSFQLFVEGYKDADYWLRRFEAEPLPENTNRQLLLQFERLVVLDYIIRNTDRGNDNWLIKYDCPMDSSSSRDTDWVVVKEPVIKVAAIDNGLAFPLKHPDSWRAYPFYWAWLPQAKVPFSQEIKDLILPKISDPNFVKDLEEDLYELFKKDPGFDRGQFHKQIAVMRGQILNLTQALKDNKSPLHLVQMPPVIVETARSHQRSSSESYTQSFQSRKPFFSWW
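Compounds are screened against recombinant PI4K2A using PI as substrate and ATP, the latter dispensed at 300 microM. Reactions run one hour at ambient temperature before ADP-Glo detection; full inhibition defined by wells lacking enzyme.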
KB-V1 MDR tox: kills drug-selected multidrug resistant KB-V1 cells; Potency, µM (highest dose often 46.1 µM), hits mostly cytotoxic; 3.4% of 400,000 active; KB-V1 MDR cells viability, CellTiter-Glo, 72 h; also: potency is read from the fitted curve at half-maximal effect; nearly all actives have a fitted effect of over 60% in size
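In this primary screen, KB-V1 cells overexpressing P-gp are incubated with library compounds (lowest to highest concentration) for 72 h at 37 degrees C before a luminescent ATP viability read.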
Numbers without * were called inactive; i = inactive; ? = inconclusive; nt = not tested or not shown; ! = not confirmed by another sample. Most compounds without a hit are left out; they make up all but 5.7% or so of the library. Unless noted, calls follow the shape of the dose curve; as a rule, active = well fitted curve in the direction sought with a large enough effect; inconclusive = small, poorly fitted or top-dose-only effect, or another doubt; inactive = no such curve, though single readings can be large; an effect the other way counts as inactive or inconclusive. Unless noted, % is scaled to controls: 0 for no effect and ±100 for the full control effect.

SMILES | Giardia killer | A549 tox | KB-3-1 tox | Nrf2 inh | PI4K2A inh | KB-V1 MDR tox
Cc1cc(C)nc(NC2=NCC(=O)N2c2ccccc2)n1 | 16 | -6% | i | -10% | -2 | i
C(=Nc1ccc2ccccc2n1)c1cccnc1 | nt | nt | i | nt | nt | i
CCOC(=O)C1CCN(C(=O)C(Cc2ccc3c(c2)OCO3)NC(C)=O)CC1 (stereo not drawn) | nt | nt | nt | nt | -4 | nt
CC[C@@H](CCCc1ccc(F)cc1)CN(Cc1ccc(OC)cc1)S(=O)(=O)c1ccc(C)cc1 | nt | nt | nt | nt | 2 | nt
Clc1cccc(Cl)c1Cn1cnc(=NCc2ccco2)c2[nH]cnc21 | -11 | 5% | i | nt | -1 | 8.2µM*
CCOC(=O)c1c(CN2CCCCC2)n(C)c2cc(Br)c(O)cc12 | 4 | -8% | i | -2% | -3 | 10µM*
O=C(Cc1ccccc1)Nc1nnc(-c2ccncc2)s1 | nt | nt | i | nt | nt | i
CCOc1ccc(C(=O)Nc2ccc(-c3nc4ccccc4o3)cc2)cc1[N+](=O)[O-] | nt | nt | i | nt | nt | ?
Cc1[nH]nc(-c2cccnc2)c1N=NN(C)C | -20 | ? | ? | ? | -14 | 16µM*
CCN1C(C(=O)c2ccccc2)=C(OC(=O)COc2ccc(OC)cc2)c2ccccc2S1(=O)=O | nt | ? | nt | ? | 0 | nt
CCn1ncc(Br)c1C(=O)Nc1ccccc1OC | 4 | 1% | 13µM* | 0% | 3 | 12µM*
CC(Oc1ccc(Br)cc1)C(=O)Nc1ccc(S(=O)(=O)NC2=NCCCCC2)cc1 (stereo not drawn) | 9 | -6% | i | ? | -2 | 23µM*
O=C(c1ccc(CNS(=O)(=O)c2cccc(C(F)(F)F)c2)cc1)N1CCOCC1 | 18 | 0% | i | nt | -11 | 13µM*
O=C(Nc1c(-c2ccccc2)nc2ncccn12)C1CC1 | nt | nt | nt | nt | 1 | nt
O=C(Cc1ccc(Cl)cc1)Nc1ncc([N+](=O)[O-])s1 | -91* | -17% | i | -5% | 0 | ?
O=C(CSc1nc2[nH]c(=O)cc(O)c2s1)Nc1nncs1 | -3 | 3% | i | 6% | 2 | i
O=S(=O)(c1ccc(NC(=S)NCc2cccnc2)cc1)N1CCCCC1 | -22 | -22% | i | 23µM* | 0 | i
O=C(N/N=C/c1sc(N2CCOCC2)nc1-c1ccccc1)c1ccccc1O | 2 | 23µM* | ? | 16µM* | 0 | ?
Cc1cc(C)c(C(=O)c2ccc(C(=O)N(C(C)C)C(C)C)cc2)c(C)c1 | 8 | -5% | ? | nt | -1 | 16µM*
CSc1ccc(/C=C/c2nc3ccccc3n2S(=O)(=O)c2ccc(Br)cc2)cc1 | nt | -23% | ? | -83% | ? | ?
Cc1cc(C)c(NC2=CC(=O)CC(C)(C)C2)c(C#N)c1 | 28 | 2% | i | nt | 2 | 23µM*
CCOc1ccc(NC(=O)C2CCCN(S(=O)(=O)c3cccc4nonc34)C2)cc1 (stereo not drawn) | nt | 7% | i | 8% | 1 | i
Nc1[nH]n(-c2ccccc2)c(=O)c1N=Nc1ccc(F)cc1 | nt | nt | nt | nt | -3 | nt
CCCCCCCCN1C(=O)[C@H](CC(=O)NCCCOC)C[C@@]2(C(=O)OC)CC(C)(C)CC=C12 | nt | nt | i | nt | -6 | i
COc1ccc2cnn(CCOc3cc(C)ccc3C(C)C)c(=O)c2c1OC | 9 | -1% | i | -4% | -1 | 6.5µM*
O=C(Nc1cccc(Oc2ccc(C(=O)O)c(C(=O)O)c2)c1)c1ccc(-c2ccccc2)cc1 | ? | 4% | i | 16µM* | 1 | i
